SMILES strings stand for the structures. Results with a measured potency or affinity are listed apart. Activity calls are given as the source filed them.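 How the source made its calls: active means cytotoxic compounds whose fitted half-maximal concentration is at most twice the top valid tested dose; inconclusive means flat curve showing 30 to 70% signal loss, or poor fit; inactive means the rest.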

A short description of this assay: A549 cell cytotoxicity, dose response, cytotoxicity control, 24 h, CellTiter-Glo luminescence, cherry-picks (AID 1053115). Conditions: A549 viability, CellTiter-Glo ATP luminescence; series mostly up to 30 µM. Background: Cellular ATP, detected with luciferase, serves as a proxy for viable cell number.
For `C[C@H](CO)N1C[C@H](C)[C@H](CN(C)Cc2ccccc2)Oc2cc(C#C[C@@H](C)O)ccc2S1(=O)=O`, the compound was classed as inactive.
To `C[C@H](CO)N1C[C@H](C)[C@@H](CN(C)S(=O)(=O)c2ccc(Cl)cc2)Oc2c(NS(=O)(=O)c3cn(C)cn3)cccc2C1=O` belongs “inactive”; to `C[C@@H](O)C#Cc1ccc2c(c1)O[C@H](CN(C)Cc1ccccc1)[C@@H](C)CN([C@@H](C)CO)S2(=O)=O`, “inactive”.
In the case of `C[C@H](O)C#Cc1ccc2c(c1)O[C@@H](CN(C)Cc1ccccc1)[C@@H](C)CN([C@@H](C)CO)S2(=O)=O`, the call was inactive.
On to `C[C@H](O)C#Cc1ccc2c(c1)O[C@H](CN(C)Cc1ccccc1)[C@@H](C)CN([C@H](C)CO)S2(=O)=O`, for which the call was inactive.
To `N#Cc1ccc(-c2ccc3c(c2)[C@@H]2[C@@H](CCN2C(=O)C2CCCCC2)[C@@H](CO)N3)cc1` belongs “inactive”.
To `C[C@@H](O)C#Cc1ccc2c(c1)O[C@@H](CN(C)Cc1cccnc1)[C@@H](C)CN([C@@H](C)CO)S2(=O)=O` belongs “inactive”.
For the compound `C[C@H]1CCCCO[C@H](CN(C)S(=O)(=O)c2ccc(Cl)cc2)[C@@H](C)CN([C@@H](C)CO)C(=O)c2cc(NC(=O)Nc3ccc(F)cc3)ccc2O1`, the call was inactive.
In the case of `CN(C)C(=O)c1ccc(-c2cccc(-c3nc(C(=O)NC4CCCC4)cc4c3[C@H](CCO)N([S@@](=O)C(C)(C)C)C4)c2)cc1` it was “inactive”.
To `C[C@H](O)C#Cc1ccc2c(c1)O[C@H](CN(C)Cc1ccccc1)[C@H](C)CN([C@@H](C)CO)S2(=O)=O` belongs “inactive”; to `CCCNC(=O)c1cc2c(c(-c3cccc(-c4cccc(F)c4)c3)n1)[C@H](CCO)N([S@@](=O)C(C)(C)C)C2`, “inactive”.
To `C[C@@H](O)C#Cc1ccc2c(c1)O[C@@H](CN(C)Cc1ccncc1)[C@@H](C)CN([C@@H](C)CO)S2(=O)=O` belongs “inactive”; to `Cc1ccc(S(=O)(=O)N(C)C[C@H]2Oc3cc(C#Cc4ccncc4)ccc3S(=O)(=O)N([C@@H](C)CO)C[C@H]2C)cc1`, “inactive”.
Consider `COc1ccccc1CN1CC[C@@H]2[C@@H](CO)Nc3ccc(-c4ccc(C(=O)N(C)C)cc4)cc3[C@@H]21`, for which the compound was called inactive.
Take `C[C@H](O)C#Cc1ccc2c(c1)O[C@@H](CN(C)Cc1ccccc1)[C@H](C)CN([C@@H](C)CO)S2(=O)=O`: the result was inactive.
To `C[C@H](O)C#Cc1ccc2c(c1)O[C@H](CN(C)Cc1ccc(-c3ccccc3)cc1)[C@H](C)CN([C@H](C)CO)S2(=O)=O` belongs “inactive”; to `COc1ccccc1CN1CC[C@H]2[C@H](CO)Nc3ccc(-c4ccc(C(=O)N(C)C)cc4)cc3[C@H]21`, “inactive”; to `C[C@@H]1CN([C@H](C)CO)C(=O)c2cccc(NC(=O)Nc3ccc(F)cc3)c2O[C@@H]1CN(C)S(=O)(=O)c1ccc(Cl)cc1`, “inactive”.
In the case of `OC[C@H]1Nc2ccc(-c3cccc(F)c3)cc2[C@@H]2[C@H]1CCN2Cc1ccc(F)cc1` it was “inactive”; in that of `CN1c2ccc(C#Cc3cccnc3)cc2[C@@H]2[C@@H](CCN2C(=O)C2CCC2)[C@H]1CO`, “inactive”.
For `C[C@H](O)C#Cc1ccc2c(c1)O[C@H](CN(C)Cc1ccc(-c3ccccc3)cc1)[C@H](C)CN([C@@H](C)CO)S2(=O)=O`, the compound was classed as inactive.
In the case of `CN1CCN(C(=O)c2cc3c(c(-c4cccc(C#CCC5CCCC5)c4)n2)[C@@H](CCO)N(S(=O)C(C)(C)C)C3)CC1` (some centres not stated), the outcome was inactive.

The values above are taken from PubChem BioAssay AID1053115 (Broad Institute, 2014).
